# Rows were chosen to be rich in hits. Some 10% of all compounds tested hit in one or more screens of this group.
# PNC inhibitor: perinucleolar compartment assembly inhibition | PC3M PTB-GFP, PNC prevalence imaging, 16 h; stronger effect = lower value | activity change (PNC), negative = inhibition, % at 10 µM | 140,000 tested, 3.1% active | AID 2417;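 active means readout at or below -70, meaning at least 70% loss of cells showing the perinucleolar compartment, a nuclear body marking cancer cells; inconclusive means readout between -30 and a set limit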;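 further: plate controls were DMSO wells for no effect and camptothecin positive control wells for full effect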
#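 PC3M cells stably expressing PTB-GFP, 750–1000 cells/well, treated 16 h at 37 °C with compound (23 nl of library stock), in duplicate. After paraformaldehyde fixation and Hoechst stain, imaged at 20x; PNC prevalence scored by image analysis.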
# ALDH1A1 inh: ALDH1A1 (human) enzyme inhibition; Purified ALDH1A1, NADH fluorescence, propionaldehyde substrate; AID 1030; P00352; Potency, µM (series often up to 75.3 µM), for the others: top-dose activity, negative = inhibition, hits mostly inhibitors; 220,000 tested, 7.3% active;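 further: potency means the concentration at half of the fitted maximal effect; plate controls were no enzyme wells and a reference inhibitor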
# Target sequence (P00352 whole entry, looked up): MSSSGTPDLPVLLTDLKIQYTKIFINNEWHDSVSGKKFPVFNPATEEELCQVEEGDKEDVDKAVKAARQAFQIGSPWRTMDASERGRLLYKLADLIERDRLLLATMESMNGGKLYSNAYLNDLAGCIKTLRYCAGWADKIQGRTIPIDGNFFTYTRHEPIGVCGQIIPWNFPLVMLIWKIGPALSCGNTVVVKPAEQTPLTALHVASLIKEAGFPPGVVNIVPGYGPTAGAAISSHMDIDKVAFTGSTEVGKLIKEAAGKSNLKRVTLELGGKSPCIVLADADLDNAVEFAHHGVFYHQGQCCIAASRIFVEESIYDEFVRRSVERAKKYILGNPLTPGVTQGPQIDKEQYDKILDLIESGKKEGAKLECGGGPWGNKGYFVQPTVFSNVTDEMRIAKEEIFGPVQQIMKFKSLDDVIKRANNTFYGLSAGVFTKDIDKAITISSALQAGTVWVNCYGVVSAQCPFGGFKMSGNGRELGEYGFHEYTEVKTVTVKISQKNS
# Lamin A splicing: modulators of lamin A splicing; Potency, µM (highest dose often 46.1 µM), without a hit: at the highest dose ratio change, negative = inhibition, actives largely listed as inhibitors; HeLa LMNA splicing GFP/RFP minigene ratio, 48 h; 200,000 tested, 0.01% active; active means well fitted inhibition curve with a large enough effect in the signal ratio, with a control signal flat, not every such curve was filed as active; inconclusive means small, poorly fitted or top-dose-only effect, or effect the other way, or a change in a side signal; the % refers to the signal ratio; further: potency means the concentration at half of the fitted maximal effect
#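 Read-out is the ratio of GFP to DsRed2 object intensity, acquired by 488 nm laser-scanning cytometry on HeLa lamin A-EGFP minigene reporter cells. Compound incubation 48 hrs at 37 °C in Opti-MEM with 2% FBS; DMSO 0.5% final.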
# HPGD block: inhibitors of human 15-hydroxyprostaglandin dehydrogenase (HPGD) | purified HPGD, NADH fluorescence kinetic, PGE2 substrate | Potency, µM, without a hit: at the highest dose activity change, negative = inhibition, actives largely listed as inhibitors | 150,000 tested, 4.3% active; further: potency means the concentration at half of the fitted maximal effect
#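 NADH formation kinetics: reaction with 30 uM PGE2 and 1 mM NAD+ (final), 20 nM enzyme, Tris-HCl pH 8 with Tween 20, after 15 min compound preincubation at room temperature. Fluorescence change, last versus first of five reads.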
# Luc counter: Kinase-Glo luciferase inhibition (counter-screen) | Kinase-Glo luciferase, ATP luminescence, 8 min | Potency, µM (titrated, usually from 38.3 µM), without a hit: top-dose activity change, negative = inhibition, actives largely listed as inhibitors | 200,000 tested, 0.28% active | AID 1379; active means well fitted inhibition curve with a large enough effect; inconclusive means small, poorly fitted or top-dose-only effect; further: potency means the concentration at half of the fitted maximal effect; nearly all actives have a fitted effect of over 60% in size
#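 Luminescence was the read-out, taken after 8-minute incubation at ambient temperature. Luciferase turned over luciferin with 10 uM ATP in imidazole pH 7.2 buffer containing KCl, MgCl2, Tween 20 and BSA.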
# Active calls of the source: *; ? = inconclusive; . = no result shown; ! = a repeat was not active; [ ] = remark or other dose. Unless noted, the call rests on the fitted dose curve; in most records, active means well fitted inhibition curve with a large enough effect (not every such curve was filed as active); inconclusive means small, poorly fitted or top-dose-only effect, or another doubt; inactive means no such curve, though single readings can be large or run the other way. Unless noted, on the % scale 0 is the no-effect control and ±100 the full control effect.
SMILES,PNC inhibitor,ALDH1A1 inh,Lamin A splicing,HPGD block,Luc counter
CCCCC(=O)Nc1cc(-c2cn3cccnc3n2)ccc1C,.,.,9%[46 µM],.,.
O=C(/C(=C/O)N=Nc1ccccc1)c1cccs1,.,10µM*,10%[46 µM],.,-3%
COc1cc(OC)c(S(=O)(=O)N2CCCCC2)cc1S(=O)(=O)N1CCCCC1,?,3.5µM*,12%,3%,-3%
Cc1ncoc1C(=O)N1CCCC(C(=O)c2ccc(Oc3ccccc3)cc2)C1 (centres undefined),.,2.8µM*,.,.,.
CCCc1nc2sc3c(SCC(=O)NCc4ccco4)ncnc3c2c2c1CCC2,3,25µM*,?,?,13%
Cc1ccc(Nc2nc(CSc3nnnn3C)cs2)cc1,-7,?,-25%,-17%,1%
CC(C)Cc1nnc(NC(=O)CS(=O)(=O)Cc2ccccc2)s1,-18,?,0%,-28%,0%
CCCN1C/C(=C/c2ccc3c(c2)OCO3)C(=O)/C(=C/c2ccc3c(c2)OCO3)C1,-20,?,?,-10%,3%
CCOC(=O)C1CCN(C(=O)c2cccc(NS(=O)(=O)c3ccc(F)c(F)c3)c2)CC1,.,3%,-16%[46 µM],.,-1%
CCOC(=O)C1CCCN(C2CC(=O)N(c3cccc(C(F)(F)F)c3)C2=O)C1 (centres undefined),-24,8.9µM*,-1%,-5%,4%
Clc1ccc(-n2nnnc2-c2ccccc2)cc1,?,-2%,?,-8%,-5%
CC(C)CC(=O)NNC(=S)Nc1ccc(S(N)(=O)=O)cc1,.,11µM*,.,.,-2%
CC1CCN(CCCCOc2ccccc2Br)CC1,-28,?,?,4%,-2%
COc1ccc(S(=O)(=O)Nc2ccc(Cl)cn2)c(C)c1C,22,13µM*,?,-30%,7%
O=C(c1ccco1)N1CCC[C@@]2(CCN(c3ccccn3)C2)C1,.,?,.,-28%,-1%
COc1ccc(COc2ccc(C3C(S(=O)(=O)c4ccccc4)CON3C)cc2OC)cc1 (centres undefined),.,8.9µM*,?,.,1%
O=[N+]([O-])c1ccc(S(=O)(=O)Cc2ccccc2)c2nonc12,.,1.8µM*,.,3.2µM*,-6%[7.66 µM]
O=C(Nc1ccc(N2CCOCC2)cc1)c1ccc(S(=O)(=O)N2CCCCC2)cc1,?,0.11µM*,2%,.,.
O=c1c(-c2ccc(F)c(F)c2)nc2cncnc2n1Cc1ccccc1,.,-2%,.,-10%,-1%
COc1ccc(CCNC(=O)C2CCN(S(=O)(=O)c3c(C)noc3/C=C/c3ccc(C)cc3)CC2)cc1OC,.,.,-1%[46 µM],.,.
Cc1c2ccccc2c(CSC(=N)N)c2ccccc12,.,14µM*!,.,?,-7%[7.66 µM]
CC(=O)Oc1ccc(OC(C)=O)c(SCCCCCN2CCOCC2)c1,93,3%,?,18µM*,-2%
Cc1ccc(C(=O)N/N=C/c2ccc(-c3ccccc3[N+](=O)[O-])o2)cn1,19,1%,-9%,-20%,-1%
Cc1ccc(-c2nnn(CC(=O)Nc3ccccc3-c3ccccc3)n2)c(-n2cnnn2)c1,-9,25µM*,-3%,-8%,1%
COc1ccc(-c2cc(C(=O)N3CCCCC3)no2)cc1OC,?,-9%,2%,14µM*,-5%
SMILES,PNC inhibitor,ALDH1A1 inh,Lamin A splicing,HPGD block,Luc counter
CN(C)Cc1cc(C(C)(C)C)ccc1-c1ccc(C(C)(C)C)cc1CN(C)C,.,4%[13.5 µM],.,-2%,-2%[7.66 µM]
O=C(CCl)N(c1ccccc1)C1CCS(=O)(=O)C1 (centres undefined),0,0.063µM*,?,-1%,6%
CCOC(=O)c1c(CC(C)C)csc1NC(=O)C(C)C,-17,-6%,25%,1%,-4%
Cc1ccc(-n2c(C)cc(=O)cc2C)c(C)c1,10,7%,-4%,-6%,-1%
COCCNC(=O)[C@H](C)/C=C(\c1cccnc1)C(NC(=O)OCc1ccccc1)c1ccc(C(=O)OC)cc1 (some centres undefined),.,-4%,.,-7%,0%
Cc1ccc(C(=O)NC(C)c2ccccc2)o1 (centres undefined),7,?,-1%,22µM*,0%
CC(=O)c1cc(-c2ccc(F)cc2)n(CCC(=O)NCc2ccc(C)cc2)c1C,.,.,-11%[46 µM],.,.
COc1ccc(CCNC(=O)CN(C)S(=O)(=O)c2ccc(Br)s2)cc1OC,-83*,-2%,-3%,-3%,-1%
COc1cc(N2CCCC2)ccc1C=O,.,13µM*,7%[46 µM],.,3%
COc1ccc(Cl)cc1NC(=O)c1nn(C)c2c1CS(=O)(=O)c1ccccc1-2,.,.,0%[46 µM],.,.
Nc1nc(Cc2ccccc2)nc(Cc2ccccc2)c1-c1ccccc1,.,-11%[13.5 µM],.,-6%,-6%[7.66 µM]
CN(C)c1ccc(C(=S)N2CCOCC2)cc1,-19,?,8%,-16%,-2%
Cc1nn(C(=O)c2cccnc2)c(C)c1Sc1ccc(Br)cc1,-9,-5%,11%,14µM*,0%
CCOc1ccc(-c2nc(CSCC(=O)NCc3ccc(Cl)cc3)c(C)o2)cc1,.,.,-5%[46 µM],.,.
C/C(=C\C(=S)Nc1ccccc1)Nc1ccccc1,?,5%,5%,16µM*,-2%
O=C1N2CCSC2=NC1(Nc1ccccn1)C(F)(F)F (centres undefined),-12,0%,?,-6%,-1%
COc1ccc(CCNc2oc(-c3ccc(C)cc3)nc2C#N)cc1OC,-108*,?,?,?,-1%
O=C(Cc1cccs1)N1CCCC(c2nc3c(nnn3Cc3ccc(F)cc3)c(=O)[nH]2)C1 (centres undefined),32,1%,25%,28µM*,0%
CC(=O)Oc1ccc(/C=C/C(=O)CC2OC(Oc3cc(OC(C)=O)c4c(c3)O[C@@H](c3ccc(OC(C)=O)cc3)CC4=O)C(OC(C)=O)C(OC(C)=O)C2OC(C)=O)cc1 (some centres undefined),.,6%,.,-7%,2%
Cc1ccc(N=Nc2c(C)[nH]n(C(N)=S)c2=O)cc1C,7,?,?,-19%,-2%
CC1=C(C(=O)Nc2ccccc2)C(c2cccs2)n2nnnc2N1 (centres undefined),?,11µM*,-11%,-8%,5%
COc1cccc(C(=O)Nc2c(C(N)=O)oc3ccccc23)c1,-11,-1%,-14%,?,1%
Cc1ccc(OCC(=O)Nc2ccccc2C(=O)OCc2cc(=O)n3c(C)csc3n2)cc1,.,.,19%[46 µM],.,.
CC(=O)N1CCN(c2ccc([N+](=O)[O-])cc2)CC1,.,1%,1%[46 µM],.,-1%
COC(=O)c1ccccc1COn1c(=O)c(C)[n+]([O-])c2ccccc21,-22,22µM*,-3%,-4%,1%
SMILES,PNC inhibitor,ALDH1A1 inh,Lamin A splicing,HPGD block,Luc counter
CN1CCN(C(=O)c2cc(-c3cccc(Cl)c3)on2)CC1,-26,4.5µM*,3%,.,.
Clc1cccc(-c2cc3nc4c(c(N5CCOCC5)n3n2)CCCC4)c1,16,?,?,?,-4%
CCOc1ccc(OCC)c(NC(=O)CSc2nc3c(c(=O)n(C)c(=O)n3C)n2C(C)C)c1,-17,8.9µM*,?,.,.
CCN1C(=O)/C(=C\C(=O)c2cccs2)c2cc(Br)ccc21,.,11µM*,-15%[46 µM],.,-4%
CCN(CC)C(=O)CSc1nc2ncc(Cl)cc2[nH]1,?,?,13%,13µM*,-2%
CCC/C=C(\CCC)C(NS(=O)(=O)c1ccccc1)c1ccc(C(F)(F)F)cc1 (centres undefined),.,-2%,.,-16%,-6%

# From PubChem BioAssay
